From PubChem
DPM-DC inhibit = inhibitors of Streptococcus pneumoniae diphosphomevalonate decarboxylase; calls only at 10 µM; hit rate 0.49% among 65,000; purified DPM-DC, PK/LDH coupled NADH fluorescence;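 active = the 320 compounds with the highest percent inhibition in the single-dose primary screen, excluding strongly autofluorescent ones, cut at about 32% in these data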;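 also: kinetic rate of NADH fluorescence loss reporting ADP formed by the decarboxylase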
PMK inhibit = blocks S. pneumoniae phosphomevalonate kinase; hit rate 0.49% among 65,000; inhibition, % at 10 µM; purified PMK, PK/LDH-coupled NADH absorbance 340 nm;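 active = top-ranked compounds by inhibition in the single 10 µM screen, taking a fixed number of the strongest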;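 also: 0% = full reaction with DMSO carrier and 100% = background rate without enzyme reaction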
Spn MK inh = inhibitors of Streptococcus pneumoniae mevalonate kinase. purified MK, PK/LDH-coupled NADH absorbance 340 nm. inhibition, % at 10 µM. hit rate 0.48% among 65,000. AID 555;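 active = ranked among the strongest by inhibition in the single 10 µM screen, a fixed top-ranked set picked for dose follow-up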
Autofluor 339 = intrinsic fluorescence of library compounds, ex339/em460 – biochemical, MLSMR library, data from DPM-DC assay, artefact control, profiling panel; compound autofluorescence, ex339/em460 nm, NADH buffer; stronger effect = higher value; 1 = no-compound wells, NADH background; hit rate 5.5% among 65,000; fluorescence fold increase at 10 µM;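 active = at 10 µM, mean starting fluorescence two-fold or more over control wells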;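 also: signal is the first read of a kinetic run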
NADH enzymes = inhibitors of enzymes used to reach an NAD/NADH endpoint | hit rate 0.02% among 65,000 | AID 774 | coupled PK/LDH NADH assays, four targets | IC50, µM (top dose mostly 10 µM), without a hit: at the highest dose inhibition;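 active = single-dose screening hits from any of four coupled enzyme assays that gave an IC50 when retested across doses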;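 also: the DPM-DC format reads NADH fluorescence rather than 340 nm absorbance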
Abs 340nm = compound absorbs light at 340 nm. compound absorbance at 340 nm, fold over control. fold change at 10 µM. 65,000 tested, under 10 active. AID 708;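 active = at 10 µM dose, initial 340 nm absorbance at least 2 fold that of control wells; inactive = change under 2 fold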;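 also: initial absorbance extrapolated from kinetic A340 decline of NADH oxidation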
* = called active by the depositor; i = inactive; · = not tested or not shown; + = active, no number. Only some compounds are listed: those with a hit (about 6.5% of all), similar ones and a draw of the others.

SMILES | DPM-DC inhibit | PMK inhibit | Spn MK inh | Autofluor 339 | NADH enzymes | Abs 340nm
Cc1ccc2nc(NC(=O)c3ccc(Cn4cc(Cl)cn4)o3)sc2c1 | i | 0 | 1 | 2.2* | 0% | 1.1
CCCn1c2c(c(O)c(C(=O)Nc3ccccc3)c1=O)CCCC2 | i | 12 | 14 | 1.2 | 11% | 1
COc1cc2c(C#N)c(N3CCc4ccccc4C3)nc(N)c2c(N)n1 | · | 0 | 0 | 2.2* | 0% | 1
CC(=O)Nc1nc(SCCCc2ccccc2)n[nH]1 | i | 10 | 3 | 1.1 | 4% | 1
COc1ccccc1NC(=O)c1oc2ccccc2c1NC(=O)c1cc(OC)c(OC)c(OC)c1 | · | 3 | 0 | 3.2* | 1% | 1
COC(=O)c1ccc(COc2ccc3c(C)c(C)c(=O)oc3c2)o1 | · | 8 | 6 | 2.2* | 7% | 1.1
COc1ccc(-n2c(NC(=O)c3ccco3)c(C#N)c3nc4ccccc4nc32)cc1 | + | 14 | 9 | 3* | 20% | 1.1
CCOc1ccc2cc(C#N)c(SCC(=O)NC(C)CC)nc2c1 (stereo not given) | i | 0 | 5 | 3.2* | 5% | 1
c1coc(CNc2ncnc3nc[nH]c23)c1 | i | 0 | 14 | 1.1 | 5% | 1
COc1cccc(/C=N/n2c(C)nc3ccccc32)c1OC | i | 4 | 6 | 1.1 | 3% | 1
CCOC(=O)c1c(C)n(C)c2ccc(O)c(CN3CCC(C)CC3)c12 | i | 7 | 48* | 1.1 | 18% | 1
O=C(CSc1nc(-c2ccco2)cc(C(F)(F)F)n1)NC1CCCC1 | i | 10 | 7 | 1.1 | 8% | 1.1
CC(=O)Nc1sc2c(c1CN1CCN(c3ccccn3)CC1)CCCC2 | i | 9 | 0 | 1 | 2% | 0.97
COc1cc(NC(=O)c2cccs2)c(C(=O)OCC(=O)NCc2ccco2)cc1OC | + | 13 | 5 | 1.4 | 17% | 1.1
c1cnc2c(SCc3ccc(-c4nnco4)cc3)cccc2c1 | · | 6 | 0 | 3.3* | 3% | 1
O=C(c1cc2c(s1)-c1ccccc1OC2)N1CCCC1 | · | 2 | 9 | 2.2* | 6% | 1.2
COc1ccc(OCCNC(=O)c2ccccc2OCC(=O)N2CCCCC2)cc1 | i | 5 | 14 | 1.1 | 6% | 1.1
COc1ccc(NC(=O)c2ccccc2NC(=O)C2CCCO2)cc1 (stereo not given) | i | 2 | 2 | 1.1 | 1% | 1
CCOC(=O)c1cc2sc(C)cc2n1CC(=O)NCCc1ccccc1 | i | 16 | 5 | 1.1 | 7% | 1
CC(C)CNC(=O)COc1ccc2c3c(c(=O)oc2c1)CCC3 | + | 15 | 3 | 2* | 19% | 1.1
CC(C)(C)OC(=O)N1CCCC1C(=O)NCCc1ccccc1 (stereo not given) | i | 3 | 9 | 1.2 | 4% | 1
COc1ccc(CN2C(=O)c3cccnc3C2Nc2cc(Cl)c(OC)cc2OC)cc1 (stereo not given) | i | 15 | 57* | 1.1 | 24% | 1.1
C=CCn1c(=O)c(C#N)cc2c(=O)n3ccccc3nc21 | · | 13 | 0 | 4.8* | 7% | 1.1
O=C(CSc1cccc2cccnc12)NCc1ccco1 | · | 9 | 0 | 4.9* | 5% | 1.1
O=S(=O)(c1ccc2c(c1)OCCO2)N1CCC(O)(c2ccc(Cl)cc2)CC1 | i | 9 | 9 | 1.1 | 6% | 0.95
SMILES | DPM-DC inhibit | PMK inhibit | Spn MK inh | Autofluor 339 | NADH enzymes | Abs 340nm
CCOC(=O)N1CCN(C(=O)c2ccc(N3C(=O)c4ccccc4C3=O)cc2)CC1 | i | 1 | 9 | 1.1 | 4% | 1
Cn1c(=O)c2nc(-c3ccccc3)oc2c2ccccc21 | · | 8 | 2 | 5* | 5% | 1.1
CCOC(=O)COc1ccc2c(c1)C(=O)CC(C)(c1cccnc1)O2 (stereo not given) | · | 14 | 0 | 4.8* | 7% | 1.1
CCOC(=O)N1CCN(C(=O)CCSc2ccccc2)CC1 | i | 0 | 4 | 1.1 | 1% | 1
CCCCC(=O)Nc1ccc(C(N)=O)cc1 | + | 0 | 6 | 1.1 | 17% | 0.99
COC(=O)c1sc2cnccc2c1N | · | 12 | 1 | 5.1* | 7% | 1
Cc1cc2cc(CN(CCCO)S(=O)(=O)c3cccc4nsnc34)c(=O)[nH]c2cc1C | i | 19 | 12 | 1.1 | 10% | 1.1
